In publication PMC7862700, “An all-to-all approach to the identification of sequence-specific readers for epigenetic DNA modifications on cytosine”:

Experiments:
Assay in all cases: DAPPL (digital affinity profiling via proximity ligation, sequencing); 10 mM Tris-HCl pH 7.5, 50 mM NaCl, 1 mM DTT, 4% glycerol, room temperature, 30 min; GST-TFs on glutathione beads, 16-mer random dsDNA library, 0.1% formaldehyde crosslink after washing; high values mean tight binding
FEV = biological target: T1, FEV (Homo sapiens, UniProt Q99581 1-238); conditions: protein: recombinant; tags: N-terminal GST; dsDNA, one strand shown
T1 sequence: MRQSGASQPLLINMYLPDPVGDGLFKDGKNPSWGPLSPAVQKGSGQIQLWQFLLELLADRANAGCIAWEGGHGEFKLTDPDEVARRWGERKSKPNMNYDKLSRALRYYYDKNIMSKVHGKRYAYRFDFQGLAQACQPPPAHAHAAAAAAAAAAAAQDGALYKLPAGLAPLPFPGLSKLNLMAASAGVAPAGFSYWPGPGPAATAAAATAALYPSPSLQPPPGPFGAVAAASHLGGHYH
Summary of the method: (§1)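 Pools were built from human transcription factors expressed in yeast as GST fusions, captured on glutathione beads and DNA-barcoded, along with a tag-only sample. Incubation with 200 nmole of a 16-mer random double-stranded DNA library lasted 30 min at room temperature in Tris/NaCl/DTT/glycerol buffer, and was followed by washing, 0.1% formaldehyde crosslinking, proximity ligation, PCR amplification and Illumina NextSeq500 sequencing. Binding signal is the quotient of each hexamer's read frequency for a factor and its frequency for the tag-only sample.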

ETV5 = ETV5 (Homo sapiens, UniProt P41161 1-510); conditions: protein: recombinant; tags: N-terminal GST; dsDNA, one strand shown
Chain of ETV5 (P41161 whole entry): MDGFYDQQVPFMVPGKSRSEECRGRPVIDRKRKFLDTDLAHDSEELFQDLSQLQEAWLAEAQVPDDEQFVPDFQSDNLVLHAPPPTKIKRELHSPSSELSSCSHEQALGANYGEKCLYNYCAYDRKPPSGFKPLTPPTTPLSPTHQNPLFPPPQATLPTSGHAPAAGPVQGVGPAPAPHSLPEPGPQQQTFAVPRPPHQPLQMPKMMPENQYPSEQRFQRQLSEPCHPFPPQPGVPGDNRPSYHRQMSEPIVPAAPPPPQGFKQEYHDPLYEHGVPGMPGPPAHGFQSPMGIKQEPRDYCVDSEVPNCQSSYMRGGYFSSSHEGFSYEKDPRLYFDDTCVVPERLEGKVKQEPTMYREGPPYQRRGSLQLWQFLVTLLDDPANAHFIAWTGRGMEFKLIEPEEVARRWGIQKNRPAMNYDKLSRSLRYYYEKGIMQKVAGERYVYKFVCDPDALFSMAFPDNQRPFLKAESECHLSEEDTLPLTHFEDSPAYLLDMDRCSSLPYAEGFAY
Summary of the method: as §1

HSF1 = HSF1 (Homo sapiens, UniProt Q00613 1-529); conditions: protein: recombinant; tags: N-terminal GST; chain copies: 3; dsDNA, one strand shown
Chain of HSF1 (Q00613 whole entry): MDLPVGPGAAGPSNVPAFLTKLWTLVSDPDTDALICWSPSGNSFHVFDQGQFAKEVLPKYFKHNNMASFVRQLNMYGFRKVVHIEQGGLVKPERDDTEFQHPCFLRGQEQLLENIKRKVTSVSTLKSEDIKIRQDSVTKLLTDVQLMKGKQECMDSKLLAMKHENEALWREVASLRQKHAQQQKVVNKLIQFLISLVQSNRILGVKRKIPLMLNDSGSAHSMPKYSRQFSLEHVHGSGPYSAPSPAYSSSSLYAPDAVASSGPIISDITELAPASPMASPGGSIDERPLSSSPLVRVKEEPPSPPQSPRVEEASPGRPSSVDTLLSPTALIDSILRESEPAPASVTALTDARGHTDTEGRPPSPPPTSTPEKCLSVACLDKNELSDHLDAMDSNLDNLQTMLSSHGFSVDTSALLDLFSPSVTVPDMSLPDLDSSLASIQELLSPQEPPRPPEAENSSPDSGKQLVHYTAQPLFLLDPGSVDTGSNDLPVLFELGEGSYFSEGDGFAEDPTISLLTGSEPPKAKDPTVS
Summary of the method: as §1

SPIC = biological target: T2, SPIC (Homo sapiens, UniProt Q8N5J4 1-248); conditions: protein: recombinant; tags: N-terminal GST; dsDNA, one strand shown
T2 sequence: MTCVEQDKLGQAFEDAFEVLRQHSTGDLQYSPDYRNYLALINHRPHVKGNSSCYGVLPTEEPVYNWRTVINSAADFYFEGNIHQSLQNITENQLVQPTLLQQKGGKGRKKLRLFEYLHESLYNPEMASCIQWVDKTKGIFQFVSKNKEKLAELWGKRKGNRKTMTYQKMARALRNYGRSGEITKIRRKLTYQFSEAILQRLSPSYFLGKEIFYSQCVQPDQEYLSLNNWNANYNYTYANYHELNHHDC
Summary of the method: as §1

ELF4 = ELF4 (Homo sapiens, UniProt Q99607 1-663); conditions: protein: recombinant; tags: N-terminal GST; dsDNA, one strand shown
Chain of ELF4 (Q99607 whole entry): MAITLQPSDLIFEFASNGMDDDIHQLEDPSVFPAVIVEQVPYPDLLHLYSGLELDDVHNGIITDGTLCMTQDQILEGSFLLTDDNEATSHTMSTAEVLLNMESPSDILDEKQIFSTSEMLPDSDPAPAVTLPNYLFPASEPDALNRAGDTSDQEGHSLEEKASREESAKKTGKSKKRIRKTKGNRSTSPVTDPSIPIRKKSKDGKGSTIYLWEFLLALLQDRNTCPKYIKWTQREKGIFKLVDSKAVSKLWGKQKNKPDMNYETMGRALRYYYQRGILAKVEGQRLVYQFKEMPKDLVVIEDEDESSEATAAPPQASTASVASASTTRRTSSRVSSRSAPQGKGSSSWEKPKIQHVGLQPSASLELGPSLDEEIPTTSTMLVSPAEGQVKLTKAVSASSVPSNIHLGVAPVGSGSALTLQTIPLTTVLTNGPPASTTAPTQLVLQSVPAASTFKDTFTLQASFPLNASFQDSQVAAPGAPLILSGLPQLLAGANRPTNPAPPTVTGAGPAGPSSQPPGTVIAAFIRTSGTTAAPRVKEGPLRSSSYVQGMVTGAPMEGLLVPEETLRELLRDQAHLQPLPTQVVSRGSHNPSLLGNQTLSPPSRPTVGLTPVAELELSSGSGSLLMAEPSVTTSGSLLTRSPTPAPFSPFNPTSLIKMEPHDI
Summary of the method: as §1

ELK4 = biological target: T3, ELK4 (Homo sapiens, UniProt P28324-2 1-405); conditions: protein: recombinant; tags: N-terminal GST; dsDNA, one strand shown
T3 sequence: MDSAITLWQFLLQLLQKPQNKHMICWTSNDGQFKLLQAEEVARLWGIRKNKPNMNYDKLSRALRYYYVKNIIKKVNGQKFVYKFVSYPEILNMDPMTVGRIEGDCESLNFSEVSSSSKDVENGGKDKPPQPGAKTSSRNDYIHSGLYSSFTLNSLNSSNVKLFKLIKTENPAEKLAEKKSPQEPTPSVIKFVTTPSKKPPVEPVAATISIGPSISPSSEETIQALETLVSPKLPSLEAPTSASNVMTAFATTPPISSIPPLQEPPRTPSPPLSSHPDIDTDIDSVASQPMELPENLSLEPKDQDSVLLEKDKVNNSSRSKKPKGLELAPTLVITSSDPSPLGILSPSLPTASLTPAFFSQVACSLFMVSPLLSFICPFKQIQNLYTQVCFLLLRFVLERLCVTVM
Summary of the method: as §1

ETV2 = biological target: T4, ETV2 (Homo sapiens, UniProt O00321 1-342); conditions: protein: recombinant; tags: N-terminal GST; dsDNA, one strand shown
T4 sequence: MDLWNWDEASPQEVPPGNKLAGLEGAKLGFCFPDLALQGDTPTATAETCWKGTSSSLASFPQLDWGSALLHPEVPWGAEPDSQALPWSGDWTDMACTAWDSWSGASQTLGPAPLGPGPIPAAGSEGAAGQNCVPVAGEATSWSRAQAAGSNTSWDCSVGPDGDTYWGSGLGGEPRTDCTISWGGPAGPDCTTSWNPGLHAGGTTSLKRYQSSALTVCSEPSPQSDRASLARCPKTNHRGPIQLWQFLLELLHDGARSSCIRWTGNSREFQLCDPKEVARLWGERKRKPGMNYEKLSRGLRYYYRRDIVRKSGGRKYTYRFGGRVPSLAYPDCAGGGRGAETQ
Summary of the method: as §1

ELF3 = biological target: T5, ELF3 (Homo sapiens, UniProt P78545 1-371); conditions: protein: recombinant; tags: N-terminal GST; dsDNA, one strand shown
T5 sequence: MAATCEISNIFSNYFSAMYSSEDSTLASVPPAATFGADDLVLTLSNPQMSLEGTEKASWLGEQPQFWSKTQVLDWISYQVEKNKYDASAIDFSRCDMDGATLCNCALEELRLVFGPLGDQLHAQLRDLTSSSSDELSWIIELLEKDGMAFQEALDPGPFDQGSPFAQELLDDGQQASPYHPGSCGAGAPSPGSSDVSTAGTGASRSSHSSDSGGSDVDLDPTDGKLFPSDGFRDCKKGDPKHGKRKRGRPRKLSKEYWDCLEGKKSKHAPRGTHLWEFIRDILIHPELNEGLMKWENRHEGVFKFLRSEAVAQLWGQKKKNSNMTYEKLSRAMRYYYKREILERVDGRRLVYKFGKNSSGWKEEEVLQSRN
Summary of the method: as §1

CRX = CRX (Homo sapiens, UniProt O43186 1-299); conditions: protein: recombinant; tags: N-terminal GST; dsDNA, one strand shown
Chain of CRX (O43186 whole entry): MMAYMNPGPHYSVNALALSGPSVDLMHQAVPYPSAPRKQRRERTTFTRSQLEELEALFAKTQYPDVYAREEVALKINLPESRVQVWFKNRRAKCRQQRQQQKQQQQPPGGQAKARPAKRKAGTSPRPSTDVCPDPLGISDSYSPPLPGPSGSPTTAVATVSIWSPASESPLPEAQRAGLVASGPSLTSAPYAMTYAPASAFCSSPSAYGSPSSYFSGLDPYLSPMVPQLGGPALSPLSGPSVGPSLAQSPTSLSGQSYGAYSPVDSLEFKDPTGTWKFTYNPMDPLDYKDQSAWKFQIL
Summary of the method: as §1

ETV1 = ETV1 (Homo sapiens, UniProt P50549 1-477); conditions: protein: recombinant; tags: N-terminal GST; dsDNA, one strand shown
Chain of ETV1 (P50549 whole entry): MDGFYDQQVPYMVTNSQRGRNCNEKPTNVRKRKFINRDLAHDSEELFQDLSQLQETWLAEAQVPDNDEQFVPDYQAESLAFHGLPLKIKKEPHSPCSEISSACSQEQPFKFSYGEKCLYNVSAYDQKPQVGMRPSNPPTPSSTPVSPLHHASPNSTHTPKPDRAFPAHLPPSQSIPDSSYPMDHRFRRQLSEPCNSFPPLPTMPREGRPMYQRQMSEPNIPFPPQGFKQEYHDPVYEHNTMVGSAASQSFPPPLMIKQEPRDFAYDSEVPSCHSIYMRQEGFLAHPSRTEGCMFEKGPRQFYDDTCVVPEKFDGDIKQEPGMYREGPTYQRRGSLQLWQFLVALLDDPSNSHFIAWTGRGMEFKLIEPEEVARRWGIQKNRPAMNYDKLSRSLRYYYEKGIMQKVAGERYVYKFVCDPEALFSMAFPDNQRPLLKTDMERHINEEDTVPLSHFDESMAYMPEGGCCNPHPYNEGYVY
Summary of the method: as §1

ERF = biological target: T6, ERF (Homo sapiens, UniProt P50548 1-548); conditions: protein: recombinant; tags: N-terminal GST; dsDNA, one strand shown
T6 sequence: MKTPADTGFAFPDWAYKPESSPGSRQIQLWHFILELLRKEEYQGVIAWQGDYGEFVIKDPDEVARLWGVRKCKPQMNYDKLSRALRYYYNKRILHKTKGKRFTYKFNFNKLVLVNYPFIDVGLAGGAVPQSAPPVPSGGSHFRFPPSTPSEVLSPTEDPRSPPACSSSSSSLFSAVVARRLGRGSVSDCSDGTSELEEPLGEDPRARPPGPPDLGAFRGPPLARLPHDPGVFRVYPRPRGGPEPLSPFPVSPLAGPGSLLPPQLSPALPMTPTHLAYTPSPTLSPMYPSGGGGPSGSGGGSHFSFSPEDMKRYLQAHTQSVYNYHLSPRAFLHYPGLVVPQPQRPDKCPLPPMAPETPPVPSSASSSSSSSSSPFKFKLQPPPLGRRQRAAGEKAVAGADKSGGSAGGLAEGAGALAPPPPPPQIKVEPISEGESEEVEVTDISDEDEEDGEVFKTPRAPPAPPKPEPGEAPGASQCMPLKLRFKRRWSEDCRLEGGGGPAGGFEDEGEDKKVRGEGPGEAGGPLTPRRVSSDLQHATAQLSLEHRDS
Summary of the method: as §1

ETV3L = biological target: T7, ETV3L (Homo sapiens, UniProt Q6ZN32 1-361); conditions: protein: recombinant; tags: N-terminal GST; dsDNA, one strand shown
T7 sequence: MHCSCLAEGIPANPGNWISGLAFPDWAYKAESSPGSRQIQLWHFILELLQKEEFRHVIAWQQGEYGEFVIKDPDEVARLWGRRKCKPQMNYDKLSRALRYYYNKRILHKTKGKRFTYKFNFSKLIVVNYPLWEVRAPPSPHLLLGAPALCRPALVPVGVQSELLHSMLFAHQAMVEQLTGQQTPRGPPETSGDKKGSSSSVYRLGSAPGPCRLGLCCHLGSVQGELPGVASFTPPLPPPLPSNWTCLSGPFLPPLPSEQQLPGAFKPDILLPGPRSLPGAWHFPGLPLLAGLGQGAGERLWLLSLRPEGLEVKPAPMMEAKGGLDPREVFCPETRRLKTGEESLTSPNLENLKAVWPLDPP
Summary of the method: as §1

ETS2 = biological target: T8, ETS2 (Homo sapiens, UniProt P15036 1-469); conditions: protein: recombinant; tags: N-terminal GST; dsDNA, one strand shown
T8 sequence: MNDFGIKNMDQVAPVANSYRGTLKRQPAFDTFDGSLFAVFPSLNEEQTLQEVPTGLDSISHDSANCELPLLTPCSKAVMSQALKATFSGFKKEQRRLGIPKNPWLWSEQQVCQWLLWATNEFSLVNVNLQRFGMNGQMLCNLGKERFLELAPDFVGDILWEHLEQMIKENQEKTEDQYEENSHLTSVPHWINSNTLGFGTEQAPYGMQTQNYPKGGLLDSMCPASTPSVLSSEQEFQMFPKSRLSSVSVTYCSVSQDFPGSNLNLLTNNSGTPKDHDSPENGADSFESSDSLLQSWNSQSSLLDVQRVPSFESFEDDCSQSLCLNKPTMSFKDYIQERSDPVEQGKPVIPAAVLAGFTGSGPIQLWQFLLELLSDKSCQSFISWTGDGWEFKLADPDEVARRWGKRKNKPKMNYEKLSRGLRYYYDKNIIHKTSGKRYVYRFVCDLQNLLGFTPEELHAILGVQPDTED
Summary of the method: as §1

SPDEF = biological target: T9, SPDEF (Homo sapiens, UniProt O95238 1-335); conditions: protein: recombinant; tags: N-terminal GST; dsDNA, one strand shown
T9 sequence: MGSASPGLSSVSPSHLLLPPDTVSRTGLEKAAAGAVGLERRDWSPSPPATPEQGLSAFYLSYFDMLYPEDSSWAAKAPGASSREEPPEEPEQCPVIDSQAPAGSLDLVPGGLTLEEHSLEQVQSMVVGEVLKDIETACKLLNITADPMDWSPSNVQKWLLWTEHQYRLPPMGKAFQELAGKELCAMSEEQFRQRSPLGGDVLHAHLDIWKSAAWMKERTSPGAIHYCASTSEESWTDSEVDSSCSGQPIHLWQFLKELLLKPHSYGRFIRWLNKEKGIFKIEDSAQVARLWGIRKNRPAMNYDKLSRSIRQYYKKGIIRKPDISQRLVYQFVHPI
Summary of the method: as §1

ETV7 = biological target: T10, ETV7 (Homo sapiens, UniProt Q9Y603 1-341); conditions: protein: recombinant; tags: N-terminal GST; dsDNA, one strand shown
T10 sequence: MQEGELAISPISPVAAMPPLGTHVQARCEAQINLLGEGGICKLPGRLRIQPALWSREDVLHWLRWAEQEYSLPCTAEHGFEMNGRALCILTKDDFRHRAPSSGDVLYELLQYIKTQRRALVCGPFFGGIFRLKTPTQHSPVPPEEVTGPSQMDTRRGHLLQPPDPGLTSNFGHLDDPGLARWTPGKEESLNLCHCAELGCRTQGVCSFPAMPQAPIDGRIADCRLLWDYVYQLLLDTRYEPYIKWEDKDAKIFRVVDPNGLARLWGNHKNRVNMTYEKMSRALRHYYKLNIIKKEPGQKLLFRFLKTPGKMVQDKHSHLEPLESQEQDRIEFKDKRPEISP
Summary of the method: as §1

ELF5 = biological target: T11, ELF5 (Homo sapiens, UniProt Q9UKW6-2 1-255); conditions: protein: recombinant; tags: N-terminal GST; dsDNA, one strand shown
T11 sequence: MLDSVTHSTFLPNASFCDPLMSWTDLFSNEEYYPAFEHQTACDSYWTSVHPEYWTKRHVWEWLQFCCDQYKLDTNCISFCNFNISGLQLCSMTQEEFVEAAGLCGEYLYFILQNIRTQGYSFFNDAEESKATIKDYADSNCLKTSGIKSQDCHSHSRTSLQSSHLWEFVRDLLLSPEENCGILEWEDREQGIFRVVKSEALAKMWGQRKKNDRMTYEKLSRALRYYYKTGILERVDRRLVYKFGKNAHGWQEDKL
Summary of the method: as §1

ETV3 = biological target: T12, ETV3 (Homo sapiens, UniProt P41162-2 1-143); conditions: protein: recombinant; tags: N-terminal GST; dsDNA, one strand shown
T12 sequence: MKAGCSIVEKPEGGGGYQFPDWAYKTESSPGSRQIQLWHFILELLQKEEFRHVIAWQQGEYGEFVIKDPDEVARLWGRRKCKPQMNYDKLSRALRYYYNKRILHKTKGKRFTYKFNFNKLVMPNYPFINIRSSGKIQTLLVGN
Summary of the method: as §1

ETV6 = ETV6 (Homo sapiens, UniProt P41212 1-452); conditions: protein: recombinant; tags: N-terminal GST; dsDNA, one strand shown
Chain of ETV6 (P41212 whole entry): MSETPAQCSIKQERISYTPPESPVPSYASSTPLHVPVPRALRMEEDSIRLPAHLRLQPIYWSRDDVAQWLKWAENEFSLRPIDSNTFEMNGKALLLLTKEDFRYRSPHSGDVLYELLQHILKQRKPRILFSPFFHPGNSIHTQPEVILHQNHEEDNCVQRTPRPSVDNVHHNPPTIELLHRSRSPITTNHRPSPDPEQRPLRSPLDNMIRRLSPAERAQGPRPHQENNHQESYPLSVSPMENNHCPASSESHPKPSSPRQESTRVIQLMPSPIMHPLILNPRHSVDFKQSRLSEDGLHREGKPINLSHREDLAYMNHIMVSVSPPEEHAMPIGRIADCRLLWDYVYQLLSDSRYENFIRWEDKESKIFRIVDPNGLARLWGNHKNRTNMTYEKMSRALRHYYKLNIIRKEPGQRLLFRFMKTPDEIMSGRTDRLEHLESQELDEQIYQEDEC
Summary of the method: as §1

Question: For AATAAA, which binding signal (FEV) is on record?
Answer: 1.22 fold enrichment (6-mer frequency, TF over GST control)

Question: What about the binding signal (ETV5) of the same sequence?
Answer: 1.31 fold enrichment (6-mer frequency, TF over GST control)

Question: What about the binding signal (HSF1) of the same sequence?
Answer: 1.42 fold enrichment (6-mer frequency, TF over GST control)

Question: And the binding signal (SPIC)?
Answer: 1.26 fold enrichment (6-mer frequency, TF over GST control)

Question: And the binding signal (ELF4)?
Answer: 1.29 fold enrichment (6-mer frequency, TF over GST control)

Question: What about the binding signal (ELK4) of the same sequence?
Answer: 1.28 fold enrichment (6-mer frequency, TF over GST control)

Question: What about the binding signal (ETV2) of the same sequence?
Answer: 1.21 fold enrichment (6-mer frequency, TF over GST control)

Question: What about the binding signal (ELF3) of the same sequence?
Answer: 1.31 fold enrichment (6-mer frequency, TF over GST control)

Question: What about the binding signal (CRX) of the same sequence?
Answer: 1.57 fold enrichment (6-mer frequency, TF over GST control)

Question: What about the binding signal (ETV1) of the same sequence?
Answer: 1.23 fold enrichment (6-mer frequency, TF over GST control)

Question: And the binding signal (ERF)?
Answer: 1.29 fold enrichment (6-mer frequency, TF over GST control)

Question: And the binding signal (ETV3L)?
Answer: 1.29 fold enrichment (6-mer frequency, TF over GST control)

Question: What about the binding signal (ETS2) of the same sequence?
Answer: 1.31 fold enrichment (6-mer frequency, TF over GST control)

Question: And the binding signal (SPDEF)?
Answer: 1.22 fold enrichment (6-mer frequency, TF over GST control)

Question: And the binding signal (ETV7)?
Answer: 1.24 fold enrichment (6-mer frequency, TF over GST control)

Question: What about the binding signal (ELF5) of the same sequence?
Answer: 1.2 fold enrichment (6-mer frequency, TF over GST control)

Question: And the binding signal (ETV3)?
Answer: 1.18 fold enrichment (6-mer frequency, TF over GST control)

Question: And the binding signal (ETV6)?
Answer: 1.34 fold enrichment (6-mer frequency, TF over GST control)
